# Unmarked numbers belong to inactive results. For some assays here: Entries with a potency or affinity are not part of this list. Activity calls are given as the source filed them. Unless noted, how the calls were made is not given here.
# Experiments:
# [1] = antimalarial activity against Dd2 strain (AID 2302;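 active means growth inhibition above 50% at the single 2 µM test dose, taken to imply half-maximal potency below 2 µM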;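 further: 0% = DMSO untreated growth and 100% = chloroquine plus artemisinin killed control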); settings: P. falciparum Dd2 in RBCs, LDH growth readout, 72 h; at 2 µM; stronger effect = higher value
# [2] = human hepatoma cell viability loss – ATP luminescence, cytotoxicity control for P. falciparum antimalarial project, primary screen (AID 2303;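 active means inhibition above 50%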;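 further: 0% = DMSO wells and 100% = digitonin-killed cells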); settings: HepG2 viability, 24-48 h, at 10 µM, stronger effect = higher value
# [3] = target: L-lactate dehydrogenase (Plasmodium falciparum (isolate CDC / Honduras)) (UniProt Q27743); assay: PfLDH activity inhibition – cell lysate, 3D7 strain, counter-screen for P. falciparum growth inhibition project (AID 2304);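 further: 0% = vehicle and 100% = reference inhibitor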; settings: P. falciparum 3D7 crude extract, LDH APAD/NBT absorbance; at 2 µM; stronger effect = higher value
# L-lactate dehydrogenase (Plasmodium falciparum (isolate CDC / Honduras)), sequence (Q27743 whole entry, looked up): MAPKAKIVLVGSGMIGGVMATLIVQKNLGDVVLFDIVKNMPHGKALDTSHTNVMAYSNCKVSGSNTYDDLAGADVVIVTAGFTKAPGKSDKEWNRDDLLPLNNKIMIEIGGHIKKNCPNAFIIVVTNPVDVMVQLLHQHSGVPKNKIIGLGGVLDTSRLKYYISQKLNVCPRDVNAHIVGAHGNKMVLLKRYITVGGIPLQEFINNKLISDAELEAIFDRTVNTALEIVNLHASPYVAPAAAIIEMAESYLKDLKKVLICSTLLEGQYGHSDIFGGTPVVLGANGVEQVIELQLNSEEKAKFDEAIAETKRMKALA
# [4] = inhibition of 3D7 malaria parasite growth – strain 3D7 (AID 2306);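 further: 0% = DMSO wells and 100% = chloroquine plus artemisinin control wells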; settings: P. falciparum 3D7 erythrocytic growth, LDH absorbance, 72 h; at 2 µM; stronger effect = higher value
# [5] = target: Calcium-dependent protein kinase 1 (Plasmodium falciparum (isolate 3D7)) (UniProt P62344); assay: PfCDPK1 kinase inhibitors, biochemical, TCAMS library (AID 1159585; cut-off not given, nearly all actives have IC50 up to about 0.98 µM;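 further: inhibitors leave more ATP so luminescence rises with inhibition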); settings: recombinant PfCDPK1, Kinase-Glo ATP depletion luminescence
# Calcium-dependent protein kinase 1 (Plasmodium falciparum (isolate 3D7)), sequence (P62344 whole entry, looked up): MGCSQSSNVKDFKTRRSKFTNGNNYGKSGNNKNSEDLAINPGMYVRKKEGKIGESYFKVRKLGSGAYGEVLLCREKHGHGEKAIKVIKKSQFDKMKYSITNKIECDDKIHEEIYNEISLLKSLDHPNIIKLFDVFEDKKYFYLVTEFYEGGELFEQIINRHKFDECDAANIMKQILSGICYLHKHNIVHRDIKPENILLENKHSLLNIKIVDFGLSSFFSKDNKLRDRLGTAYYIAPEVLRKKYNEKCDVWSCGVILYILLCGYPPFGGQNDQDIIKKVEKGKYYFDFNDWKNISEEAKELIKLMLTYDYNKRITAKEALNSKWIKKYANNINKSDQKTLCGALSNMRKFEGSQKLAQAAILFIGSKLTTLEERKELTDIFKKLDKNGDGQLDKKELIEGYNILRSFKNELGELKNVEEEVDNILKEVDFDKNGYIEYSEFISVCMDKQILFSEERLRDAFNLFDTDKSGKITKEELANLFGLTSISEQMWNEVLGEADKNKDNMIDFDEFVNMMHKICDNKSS
# [6] = target: Plasmodium falciparum protein kinase 6 (PK6, PF3D7_1337100) (UniProt Q8IDW1); assay: PfPK6 kinase inhibitors, biochemical, TCAMS library (AID 1159586); settings: recombinant PfPK6, Kinase-Glo ATP depletion luminescence
# Plasmodium falciparum protein kinase 6 (PK6, PF3D7_1337100), sequence (Q8IDW1 1-305): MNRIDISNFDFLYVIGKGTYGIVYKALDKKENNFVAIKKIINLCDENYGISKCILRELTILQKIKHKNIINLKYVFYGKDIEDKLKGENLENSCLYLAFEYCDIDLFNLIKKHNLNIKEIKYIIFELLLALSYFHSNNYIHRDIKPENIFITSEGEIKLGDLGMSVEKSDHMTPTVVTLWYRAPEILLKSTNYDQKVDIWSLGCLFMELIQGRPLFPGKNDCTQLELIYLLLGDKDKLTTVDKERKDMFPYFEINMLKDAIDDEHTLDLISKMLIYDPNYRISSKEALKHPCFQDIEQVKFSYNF
# [7] = target: Protein kinase 7 (PK7), Plasmodium falciparum 3D7 (PF3D7_0213400) (UniProt Q7YTF7); assay: inhibition of Plasmodium PK7 catalytic activity – biochemical, TCAMS antimalarial set, Kinase-Glo luminescence (AID 1159587); settings: recombinant PfPK7, Kinase-Glo ATP depletion luminescence
# Protein kinase 7 (PK7), Plasmodium falciparum 3D7 (PF3D7_0213400), sequence (Q7YTF7 1-343): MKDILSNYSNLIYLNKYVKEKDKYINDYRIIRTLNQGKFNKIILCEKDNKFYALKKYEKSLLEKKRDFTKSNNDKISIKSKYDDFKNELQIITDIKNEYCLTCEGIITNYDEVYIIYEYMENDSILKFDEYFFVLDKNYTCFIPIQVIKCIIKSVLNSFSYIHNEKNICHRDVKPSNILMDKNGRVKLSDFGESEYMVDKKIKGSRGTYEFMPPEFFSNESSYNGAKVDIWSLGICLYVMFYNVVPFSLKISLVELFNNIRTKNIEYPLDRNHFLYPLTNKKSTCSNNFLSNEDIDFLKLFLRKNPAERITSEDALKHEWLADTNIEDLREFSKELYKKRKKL
# [8] = target: Calcium-dependent protein kinase 4 (Plasmodium falciparum (isolate 3D7)) (UniProt Q8IBS5); assay: PfCDPK4 kinase inhibitors, biochemical, TCAMS library (AID 1159588; cut-off not given, nearly all actives have IC50 up to about 0.91 µM); settings: recombinant PfCDPK4, Kinase-Glo ATP depletion luminescence
# Calcium-dependent protein kinase 4 (Plasmodium falciparum (isolate 3D7)), sequence (Q8IBS5 whole entry, looked up): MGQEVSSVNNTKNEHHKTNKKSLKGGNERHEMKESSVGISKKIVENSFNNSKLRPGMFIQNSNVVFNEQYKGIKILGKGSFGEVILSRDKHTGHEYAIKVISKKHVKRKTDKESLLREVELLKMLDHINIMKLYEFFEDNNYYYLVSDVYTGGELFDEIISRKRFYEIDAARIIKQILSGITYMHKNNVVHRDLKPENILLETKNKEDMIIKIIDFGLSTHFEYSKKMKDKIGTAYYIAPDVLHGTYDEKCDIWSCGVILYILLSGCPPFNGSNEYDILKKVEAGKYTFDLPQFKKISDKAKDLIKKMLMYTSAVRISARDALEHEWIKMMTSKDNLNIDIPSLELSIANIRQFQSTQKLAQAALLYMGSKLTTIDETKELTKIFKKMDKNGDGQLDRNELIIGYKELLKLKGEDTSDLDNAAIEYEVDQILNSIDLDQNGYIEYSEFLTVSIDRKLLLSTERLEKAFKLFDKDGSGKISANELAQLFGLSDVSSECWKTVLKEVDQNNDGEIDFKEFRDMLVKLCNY
Structure (SMILES),growth inhibition [1],inhibition [2],inhibition [3] [%],growth inhibition [4],outcome [5],outcome [6],outcome [7],outcome [8]
COc1ccc(CNc2ncnc3c2[nH]c2ccc(F)cc23)cc1,71% (active),38%,-3,93% (active),inactive,inactive,inactive,inactive
Fc1cccc2sc(Nc3nc(-c4ccccn4)cs3)nc12,97% (active),30%,6,95% (active),inactive,inactive,inactive,inactive
Cc1cc(NN=Cc2cccc([N+](=O)[O-])c2)c2ccc(F)cc2n1,98% (active),-18%,-8,101% (active),inactive,inactive,inactive,inactive
CC(C)(C)c1ccc(CN2CCC(CNC(=O)c3cc(-c4cccc(F)c4)cs3)C2)cc1 (stereo unspecified),55% (active),32%,3,100% (active),inactive,inactive,inactive,inactive
Cc1[nH]c2ccccc2c1CC1CCN(CC2CCN(C(=O)/C=C/c3ccc(Cl)c(Cl)c3)CC2)CC1,14%,34%,-3,92% (active),inactive,inactive,inactive,inactive
CCOC(=O)c1cc(Cl)ccc1OCCCON1C(N)=NC(N)=NC1(C)C,95% (active),69% (active),3,94% (active),inactive,inactive,inactive,inactive
N=C(N)c1cccc(-c2cc(-c3cccc(C(=N)N)c3)on2)c1,78% (active),8%,3,96% (active),inactive,inactive,inactive,inactive
CCCC(=O)Nc1ccc(OCCCN(Cc2cccc(C(F)(F)F)c2)c2ccc(C#N)c(C(F)(F)F)c2)cc1,89% (active),-12%,-5,90% (active),inactive,inactive,inactive,inactive
Cc1cc2c3c(N)nc(N)nc3ccc2n1C(C)C,0%,70% (active),2,93% (active),inactive,inactive,inactive,inactive
CS(=O)(=O)c1ccc(CNCc2ccc(-c3cccc(-c4nc5ccccc5[nH]4)c3)cc2)cc1,88% (active),17%,-7,100% (active),inactive,inactive,inactive,inactive
Cc1[nH]c(C)c(-c2ccc(-c3ccc(OC(F)(F)F)cc3)cc2)c(=O)c1Br,97% (active),33%,-3,96% (active),inactive,inactive,inactive,inactive
CC1CCCCC1N(C)C1CCN(CCCNC(=O)C=Cc2cccc(C(F)(F)F)c2)CC1 (stereo unspecified),17%,47%,-2,100% (active),inactive,inactive,inactive,inactive
NCCNc1ccc([N+](=O)[O-])cc1C(=O)Nc1cccc(C(F)(F)F)c1,33%,1%,0,94% (active),inactive,inactive,inactive,inactive
O=C(NCc1cccc(C(F)(F)F)c1)C1CCCN(C(=O)c2ccc(O)c(-c3ccc(Cl)c(Cl)c3)c2)C1 (stereo unspecified),32%,1%,6,94% (active),inactive,inactive,inactive,inactive
O=C(NCc1cccc2ccccc12)[C@@H]1CCCN1C(=O)c1ccc(O)c(-c2ccc(Cl)c(Cl)c2)c1,71% (active),-4%,2,98% (active),inactive,inactive,inactive,inactive
COc1ccc(-c2ccc(NC(=O)c3cccc(C#N)c3)cc2)cc1CN1CCC(O)CC1,84% (active),21%,7,101% (active),inactive,inactive,inactive,inactive
O=S(=O)(NCCN1CCCC1)c1ccc(-c2ccc(CNC3Cc4ccccc4C3)cc2)cc1,91% (active),61% (active),5,99% (active),inactive,inactive,inactive,inactive
Cc1cc(N[C@@H](Cc2ccccc2)C(=O)NCCOc2ccccc2)nc(NCC2CCCCC2)n1,75% (active),30%,-1,100% (active),inactive,inactive,inactive,inactive
CCC(O)(C#Cc1c(C)nc(N)nc1N)CC,-5%,63% (active),2,97% (active),inactive,inactive,inactive,inactive

Structure (SMILES),growth inhibition [1],inhibition [2],inhibition [3] [%],growth inhibition [4],outcome [5],outcome [6],outcome [7],outcome [8]
Cn1c(O)c(N=NC(=S)N2CCOCC2)c2ccccc21,54% (active),57% (active),6,95% (active),inactive,inactive,inactive,inactive
CN(C)c1cccc2c1nc(-c1ccco1)n2CCNCc1ccccc1,97% (active),-1%,2,98% (active),inactive,inactive,inactive,inactive
O=C(/C=C/c1ccc(Cl)c(Cl)c1)NCCCCCN1CCC(C(=O)Nc2cccc(Cl)c2)CC1,-2%,48%,-3,100% (active),inactive,inactive,inactive,inactive
COc1ccc(C(=O)CCC(=O)N(Cc2ccc(-c3ccc(CNCCc4ccc(S(C)(=O)=O)cc4)cn3)cc2)C2CCN(Cc3ccccc3)CC2)cc1F,72% (active),20%,2,99% (active),inactive,inactive,inactive,inactive
COc1cc(NC(=O)CCCCCCCCN2CCN(C)CC2)c2ncccc2c1,36%,8%,-1,82% (active),inactive,inactive,inactive,inactive
CCOc1ccc(C(=O)Nc2cc(Cl)ccc2O)cc1Cl,84% (active),11%,0,83% (active),inactive,inactive,inactive,inactive
Cc1cccc2nc(C(=O)Nc3nc(CN4CCC(C)CC4)cs3)cn12,80% (active),-27%,0,94% (active),inactive,inactive,inactive,inactive
COc1ccc(-c2ccc(NC(=O)c3cccc(F)c3)cc2)cc1CN1CCCN(C)CC1,49%,32%,-1,100% (active),inactive,inactive,inactive,inactive
CN(C)Cc1c(O)ccc2[nH]c(-c3ccc(OC(F)(F)F)cc3)nc12,97% (active),24%,-3,101% (active),inactive,inactive,inactive,inactive
CCNc1cc(C(=O)N[C@@H](Cc2ccccc2)[C@H](O)CNC2(CC)CCCCC2)cc(N2CCCCS2(=O)=O)c1,98% (active),3%,-3,98% (active),inactive,inactive,inactive,inactive
O=C(NC1CCC(CCN2CCc3ccc(-c4cnccn4)cc3CC2)CC1)c1cccc(-n2cccn2)c1 (stereo unspecified),1%,23%,-3,93% (active),inactive,inactive,inactive,inactive
O=C(NCCCCN1CCC(c2ccc3c(c2O)CCCC3)CC1)c1ccc(-c2ccc(Cl)cc2)cc1,72% (active),97% (active),1,98% (active),inactive,inactive,inactive,inactive
O=C(Nc1ccnc2ccccc12)NC1CCN(CCc2ccccc2)CC1,43%,7%,-3,100% (active),inactive,inactive,inactive,inactive
Cc1nc(-c2ccc(-c3ccc(C(=O)Nc4ccc(C(C)C)c(OCCN(C)C)c4)cc3)c(C)c2)no1,45%,49%,-2,99% (active),inactive,inactive,inactive,inactive
O=C(CSc1n[nH]c(=O)n1Cc1ccccc1)Nc1ccccc1-c1ccccc1,36%,-8%,3,89% (active),inactive,inactive,inactive,inactive
Cc1ccc(NC(=O)c2ccc3ncccc3c2)cc1OC1CCN(Cc2ccsc2)CC1,29%,21%,-2,93% (active),inactive,inactive,inactive,inactive
Cc1cc(NC2CCN(CC3CCCCC3)C2)nc(Nc2ccc(Br)cc2)n1 (stereo unspecified),83% (active),22%,-1,101% (active),inactive,inactive,inactive,inactive
COc1ccc(Nc2nccc(N3CCC(NC(=O)Nc4cccc(C(C)=O)c4)C3)n2)cc1 (stereo unspecified),79% (active),29%,-11,98% (active),inactive,inactive,inactive,inactive

# — PubChem BioAssay
